In experiment [1] the test system is Vero E6 infected with SARS-CoV-2. In words: morphology score (similarity to uninfected cells); higher = more like uninfected cells. As to conditions: 24 h.
For experiment [2] the test system is unchanged. In words: SARS-CoV-2 infection rate relative to infected DMSO; higher = more infection, active = 60 or less. As to conditions: 24 h.

`Clc1ccc(Nc2nnc(Cc3ccncc3)c3ccccc23)cc1` [vatalanib] (10 µM): the morphology score in experiment [1] was 0.199. The SARS-CoV-2 infection rate in experiment [2] was 96% (inactive).
The matching figures for `Cc1ncc(CO)c(C=O)c1O` [pyridoxal] (10 µM): -0.165 and 109% (inactive).
The matching figures for `O=C(O)c1cc(N2N=C(C(F)(F)F)/C(=C/c3ccc(-c4ccccc4)o3)C2=O)ccc1Cl` (10 µM): 0.185 and 97% (inactive).
The matching figures for `CC(O)COC[C@H]1O[C@@H]2O[C@H]3[C@H](O)[C@@H](O)[C@@H](O[C@H]4[C@H](O)[C@@H](O)[C@@H](O[C@H]5[C@H](O)[C@@H](O)[C@@H](O[C@H]6[C@H](O)[C@@H](O)[C@@H](O[C@H]7[C@H](O)[C@@H](O)[C@@H](O[C@H]8[C@H](O)[C@@H](O)[C@@H](O[C@H]1[C@H](O)[C@H]2O)O[C@@H]8COCC(C)O)O[C@@H]7COCC(C)O)O[C@@H]6COCC(C)O)O[C@@H]5COCC(C)O)O[C@@H]4COCC(C)O)O[C@@H]3COCC(C)O` (stereo partly drawn) [hydroxypropyl-beta-cyclodextrin] (10 µM): 0.254 and 99% (inactive).
Consider `c1ccc2c(c1)CCCC2C1=NCCN1` (centres undefined) [tetrahydrozoline] (0.833333 µM), for which the morphology score in experiment [1] amounted to 0.00054. Further, in experiment [2], the SARS-CoV-2 infection rate is 103% (inactive).
The matching figures for `Cc1c(-c2ccnn2C)cc(C(=O)NCc2ccc(S(C)(=O)=O)cn2)c(=O)n1-c1cccc(C(F)(F)F)c1` (10 µM): 0.101 and 106% (inactive).
The matching figures for `CN[C@H]1C(=O)N[C@@H]2Cc3ccc(cc3)Oc3cc4cc(c3O[C@@H]3O[C@H](C(=O)O)[C@@H](O)[C@H](O)[C@H]3NC(=O)CCCCCCCCC(C)C)Oc3ccc(cc3Cl)[C@@H](O)[C@@H]3NC(=O)[C@H](NC(=O)[C@@H]4NC(=O)[C@@H](NC2=O)c2cc(cc(O)c2Cl)Oc2cc1ccc2O)c1ccc(O)c(c1)-c1c(O[C@H]2O[C@H](CO)[C@@H](O)[C@H](O)[C@@H]2O)cc(O)cc1[C@@H](C(=O)NCCCN(C)C)NC3=O` [dalbavancin] (10 µM): -0.218 and 113% (inactive).

Values taken from the supplement of paper PMC13380429.
